Source: PubChem
Hits are enriched below; roughly 1.3% of the tested compounds scored in any of these assays.
AmpC detergent: blocks E. coli AmpC beta-lactamase in detergent assay. Potency, µM (top dose mostly 114 µM), most hits filed as inhibitors. AmpC hydrolysis of nitrocefin, absorbance 480 nm, 0.01% Triton. AID 485294. 370,000 tested, 0.041% active; note: nearly all actives have a fitted effect of over 25% in size
Target sequence (P00811 whole entry, looked up): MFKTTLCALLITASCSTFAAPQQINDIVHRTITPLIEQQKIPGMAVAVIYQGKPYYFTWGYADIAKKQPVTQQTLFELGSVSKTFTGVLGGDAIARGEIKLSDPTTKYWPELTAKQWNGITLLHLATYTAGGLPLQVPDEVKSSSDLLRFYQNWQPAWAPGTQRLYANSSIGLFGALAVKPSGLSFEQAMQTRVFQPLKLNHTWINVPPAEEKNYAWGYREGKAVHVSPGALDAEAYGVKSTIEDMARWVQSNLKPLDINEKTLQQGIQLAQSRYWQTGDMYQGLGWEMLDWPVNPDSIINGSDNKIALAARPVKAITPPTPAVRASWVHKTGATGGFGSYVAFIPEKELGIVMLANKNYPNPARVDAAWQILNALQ
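AmpC (5.3 nM in the dispensed reagent) in 20 mM phosphate pH 7.0 with 0.01% (detergent screen) or 0.0001% Triton X-100 was preincubated with compounds for 15 min at room temperature. Nitrocefin was then added from an 800 uM solution, and hydrolysis was followed at 480 nm.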
Vaccinia mCherry: vaccinia inhibition (mCherry reporter). Vaccinia virus mCherry reporter infection, fluorescence. Potency, µM (highest dose often 36.5 µM), hits mostly inhibitors. 310,000 tested, 0.63% active. AID 720579; calls by dose curve; tested in A549 cells; note: nearly all actives have a fitted effect of over 35% in size
SARS PLpro yeast: inhibitors of SARS-CoV papain-like protease in yeast; S. cerevisiae expressing SARS-CoV PLpro, growth rescue; Potency, µM (top dose mostly 32.9 µM), usual class: activators; 330,000 tested, 0.19% active; AID 485353; calls by dose curve; note: nearly all actives have a fitted effect of over 55% in size
VACV Venus inh: vaccinia inhibition (Venus reporter); Potency, µM (highest dose often 36.5 µM), actives largely listed as inhibitors; 330,000 tested, 0.46% active; Vaccinia virus Venus reporter expression, fluorescence; calls by dose curve; tested in A549 cells; note: nearly all actives have a fitted effect of over 30% in size
AmpC inh no detg: inhibitors of E. coli AmpC beta-lactamase without detergent; P00811; AmpC nitrocefin hydrolysis, absorbance 480 nm, 0.0001% Triton; Potency, µM (series often up to 57.1 µM), hits mostly inhibitors; 330,000 tested, 0.52% active; note: nearly all actives have a fitted effect of over 20% in size
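20 mM phosphate pH 7.0 + 0.01% (detergent screen) or 0.0001% Triton X-100; 5.3 nM AmpC reagent; cpd preinc 15 min RT; nitrocefin (800 uM stock) to start; A480 q20 s × 4 min; Activity was normalised to no-enzyme and no-compound control wells.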
Of the large screens only hits and unclear results are named; the others gave an inactive call. Unless noted, calls come from the whole dose curve; as a rule, active = well fitted curve in the direction sought with a large enough effect; inconclusive = small, poorly fitted or top-dose-only effect, or another doubt; inactive = no such curve, though single readings can be large; an effect the other way counts as inactive or inconclusive.

NCCCn1c(C(=O)c2cc(Cl)c(N)c(Cl)c2)c2ccc([N+](=O)[O-])cc2[n+]1[O-]	Vaccinia mCherry inconclusive, VACV Venus inh 13µM
CC(=O)c1ccc(-c2ccc3c4c(ccc3c2)OC(CNC(=O)[C@@H]2CCCN2C(C)=O)C4)s1 (some centres not stated)	none (no result: AmpC detergent, SARS PLpro yeast, AmpC inh no detg)
CC(=O)Nc1ccccc1-c1nc(CNC(=O)c2ccc(-c3ccccc3F)cc2)c(C)o1	none (no result: AmpC detergent, SARS PLpro yeast, AmpC inh no detg)
COc1cc(OC)c2c(C)c(CC(=O)NCCc3ccccc3OC)c(=O)oc2c1	none (no result: SARS PLpro yeast, AmpC inh no detg)
O=C(N/N=C(\Cc1ncc[nH]1)c1ccccc1)c1cccnc1	Vaccinia mCherry 11µM, VACV Venus inh inconclusive
Cc1cc(C)nc(SSc2nc(C)cc(C)n2)n1	AmpC detergent 79µM, AmpC inh no detg inconclusive
Cc1cccc2cc3c(N)c(C(=O)Nc4ccc(N5CCOCC5)cc4)sc3nc12	none
Cc1cccc2[nH]c3c(N4CCC5(CC4)OCCO5)ncnc3c12	none (no result: Vaccinia mCherry, VACV Venus inh)
COCCNc1nc(N)c([N+](=O)[O-])c(NC2CCCCC2)n1	none
Cc1nc(SC(C)C(=O)NCC2CCCO2)c2cc(-c3ccccc3)sc2n1 (configuration not stated)	Vaccinia mCherry 5µM
COc1ccc(CNC(=O)c2ccc3c(c2)N(C)C(=O)C2CCCCN32)cc1OC (configuration not stated)	none (no result: SARS PLpro yeast, AmpC inh no detg)
Cc1c2ccncc2cc2c1[nH]c1ccccc12	Vaccinia mCherry 16µM, VACV Venus inh 10µM (no result: AmpC detergent, SARS PLpro yeast, AmpC inh no detg)
O=C(N/N=C/c1c(O)ccc2ccccc12)c1[nH]ncc1Br	Vaccinia mCherry 2.5µM, SARS PLpro yeast inconclusive, VACV Venus inh inconclusive
Cc1cccc2sc(NNC(=O)c3ccc(S(=O)(=O)N4CCCC(C)C4)cc3)nc12 (configuration not stated)	AmpC detergent inconclusive, Vaccinia mCherry inconclusive, SARS PLpro yeast 8.9µM, VACV Venus inh inconclusive
CCNc1nc(NCC)nc(N/N=C/c2ccc(N(C)C)cc2)n1	none
CCNc1ncnc2c1nnn2C	none (no result: SARS PLpro yeast, AmpC inh no detg)
COc1ccc(C/C(C)=N/NC(=S)Nc2ccc(Cl)cc2)cc1	Vaccinia mCherry inconclusive
COc1ccc(/C=C/C(=O)c2ccc(C(=O)/C=C/c3ccc(OC)c(OC)c3)cc2)cc1OC	none (no result: Vaccinia mCherry, VACV Venus inh)
C[C@]12c3[nH]c4cc(-c5ccco5)ccc4c3CCN1C(=O)[C@@H](CC(=O)NCc1cccc(C(F)(F)F)c1)C[C@@H]2C(=O)N1CCCCC1	Vaccinia mCherry 11µM, VACV Venus inh inconclusive (no result: AmpC detergent)
O=C(CSc1nnc(Nc2ccccc2F)s1)c1cc2ccccc2o1	AmpC inh no detg 35µM
CN1C(=O)CC(CC(=O)N2CCCCC2CCO)(c2cccc(F)c2)C1=O (configuration not stated)	none (no result: AmpC detergent, SARS PLpro yeast, AmpC inh no detg)
COc1cccc(NC(=O)Nc2nnc(CC(=O)NCc3ccccc3)s2)c1	AmpC inh no detg 25µM (no result: Vaccinia mCherry, VACV Venus inh)
c1ccc2c(c1)[nH]c1cnccc12	none
COC(=O)CS(=O)(=O)c1ccc2c(c1)CC(=O)N2	AmpC inh no detg 0.14µM (no result: Vaccinia mCherry)
C=C1[C@@H](O)CN(Cc2ccc(OC)cc2)S1(=O)=O	Vaccinia mCherry inconclusive, VACV Venus inh 28µM (no result: AmpC detergent, SARS PLpro yeast, AmpC inh no detg)
CCCCCn1c(=O)c(F)cn(Cc2ccc(OC)c([N+](=O)[O-])c2)c1=O	none (no result: Vaccinia mCherry, VACV Venus inh)
CN(C)CCNc1ncnc2c1sc1nc(-c3ccccc3)c3c(c12)CCCC3	Vaccinia mCherry inconclusive, VACV Venus inh 10µM
CC(C)C(=O)Nc1ccccc1N1CCN(S(C)(=O)=O)CC1	AmpC inh no detg 0.28µM (no result: Vaccinia mCherry, VACV Venus inh)
COc1ccc(OC)c(/C=N/NC(=O)c2[nH]ncc2Br)c1	none
CC[C@]12c3[nH]c4cc(-c5ccco5)ccc4c3CCN1C(=O)[C@@H](CC(=O)NCC13CC4CC(CC(C4)C1)C3)C[C@@H]2C(=O)N1CCN(C(=O)c2ccco2)CC1	Vaccinia mCherry 7.1µM, VACV Venus inh inconclusive (no result: AmpC detergent)
COCCOC(=O)c1cc(C(=O)c2cc(Cl)ccc2O)coc1=N	none
C[C@]12c3[nH]c4cc(-c5ccco5)ccc4c3CCN1C(=O)[C@@H](CC(=O)NCC13CC4CC(CC(C4)C1)C3)C[C@@H]2C(=O)N1CCCCC1	Vaccinia mCherry 11µM, VACV Venus inh inconclusive (no result: AmpC detergent)
COc1ccc(/C=C/C(=O)NC(=S)NNC(=O)[C@H]2C[C@@H]2c2ccccc2)cc1OC	Vaccinia mCherry inconclusive, AmpC inh no detg 7.1µM
Cc1cc(C)cc(NS(=O)(=O)c2ccc3c(c2)c(=O)n(C)c(=O)n3C)c1	Vaccinia mCherry 5.6µM, VACV Venus inh 5µM
CCCOc1ccc(CNC(=O)Cn2c(=O)oc3ccccc32)cc1	AmpC inh no detg 7.9µM
